# Bioassay records deposited in PubChem by National Center for Advancing Translational Sciences (NCATS).
# The list is not random: actives were taken first. Their share in the collection is about 5.2%.
# Tau fibril FP = inhibitors of human tau fibril formation; Potency, µM (series often up to 57.7 µM), inactives show top-dose activity, negative = inhibition, usual class: inhibitors; 280,000 tested, 0.39% active; K18 P301L tau heparin fibrillization, Alexa594 FP, 6 h; note: potency is the fitted concentration of half-maximal effect; nearly all actives have a fitted effect of over 55% in size
# Target sequence (P10636 561-689 P618L limits assumed): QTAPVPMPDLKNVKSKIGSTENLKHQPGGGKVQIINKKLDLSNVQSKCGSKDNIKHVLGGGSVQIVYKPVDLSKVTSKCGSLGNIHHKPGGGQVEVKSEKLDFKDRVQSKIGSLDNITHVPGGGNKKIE
#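 Human K18 P301L fragment (15 uM unlabeled plus 0.24 uM Alexa 594-labeled) in 100 mM sodium acetate pH 7 with compound, aggregation induced by 20 uM heparin for 6 hr at 37 C. ThT (30 uM) added for 1 hr, then Alexa 594 FP read.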
# Tau ThT inhib = inhibitors of human tau fibril formation, thioflavin T binding. P10636. recombinant tau K18 P301L, heparin-induced fibrillization, ThT fluorescence. Potency, µM (highest dose often 57.4 µM), without a hit: at the highest dose activity, negative = inhibition, usual class: inhibitors. 270,000 tested, 2.1% active. AID 1460; note: potency is the fitted concentration of half-maximal effect; nearly all actives have a fitted effect of over 55% in size
#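 ThT emission at 510 nm, taken 1 hr after adding 30 uM dye, quantifies aggregates formed when 20 uM heparin acts on human tau K18 P301L for 6 hr at 37 C.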
# Sfp inh = inhibitors of Bacillus subtilis Sfp phosphopantetheinyl transferase | Q9F4F7 | Biochemical Sfp PPTase activity, qHTS | Potency, µM, inactives show largest response in the series, negative = inhibition, usual class: inhibitors | 310,000 tested, 3.5% active | AID 1490;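 note: the enzyme is Sfp with the accession as filed and its product quenches rhodamine fluorescence; potency is the fitted concentration of half-maximal effect; 0% = enzyme reaction without inhibitor and -100% = no enzyme wells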
#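 Buffer: 50 mM Hepes-Na pH 7.6, 10 mM MgCl2, 0.01% Nonidet P-40, 0.01% BSA. Enzyme 15 nM, pre-exposed to compound 15 min; substrates then added and fluorescence change tracked over 30 min.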
# Tau fluor counter = counter-screen for tau fibril formation inhibitors | tau K18 P301L (four-repeat tau fragment) Alexa594 fluorescence, heparin fibrillization | Potency, µM (titrated, usually from 57.7 µM), for inactives: at the top dose activity change, negative = decrease | 280,000 tested, 0.93% active | AID 1463; note: potency is the fitted concentration of half-maximal effect; nearly all actives have a fitted effect of over 55% in size
#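 Human K18 P301L tau (15 uM unlabeled plus 0.24 uM Alexa 594-labeled, final) in 100 mM sodium acetate pH 7 was mixed with compound and 20 uM heparin and incubated 6 hr at 37 C.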
# FBPA coupling cs = coupling enzyme interference in Giardia aldolase counter-screen. coupling enzyme system counterscreen, AmpLite Red fluorescence. activity change, negative = inhibition, % at 58.2 µM, hits read low. 290,000 tested, 0.67% active. AID 2472; in the data active = activity change below about -30%
#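 Activity here indicates interference with the coupling reaction, not aldolase inhibition. Compounds at 57.5 uM final met coupling enzymes for 10 min at RT; substrate and AmpLite Red detection followed, with a 525/598 nm fluorescence read after 20 min.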
# Numbers without * were called inactive; ? = inconclusive; . = no result given; ! = not confirmed by another sample; [ ] = another dose, or the depositor's remark. Unless noted, calls come from the whole dose curve; as a rule, active = well fitted curve in the direction sought with a large enough effect; inconclusive = small, poorly fitted or top-dose-only effect, or another doubt; inactive = no such curve, though single readings can be large; an effect the other way counts as inactive or inconclusive. Unless noted, % is set by controls: 0 for no effect and ±100 for the full control effect.
SMILES,Tau fibril FP,Tau ThT inhib,Sfp inh,Tau fluor counter,FBPA coupling cs
O=Cc1[nH]c2ccccc2c1N(C(=O)CCl)c1ccc([N+](=O)[O-])cc1,?,15.8µM*,-5.7%,?,-1.5
CC1(C)CCC[C@@](C)([C@H]2CC[C@]3(C)[C@@H]2[C@H](O)CC2[C@@]4(C)CC[C@H](O)C(C)(C)[C@@H]4[C@@H](O)C[C@]23C)O1 (stereo partly specified),.,.,5.0%,.,1.8
CN1C(=O)c2ccc(NC(=S)NC(=O)C(C)(C)C)cc2C1=O,3.8%,-6.0%,35.5µM*,-7.5%,5.3
COc1ccc(CCNC(=O)CSc2ccccc2)cc1OC,-3.3%,-15.8%,4.2%,-18.0%,2.5
O=C1/C(=C/c2ccccc2)Nc2ccccc21,9.0%,12.6µM*,-17.2%,-26.9%,-2.4
CC(C)(C)CC(C)(C)c1ccc(OCCOCC[N+](C)(C)Cc2ccccc2)cc1,-13.3%,.,39.8µM*!,-11.5%,3.8
CCc1ccc2oc(-c3ccc(C)c(NC(=O)c4ccc(C#N)cc4F)c3)nc2c1,-2.1%,-1.1%,.,-3.7%,.
CCc1cccc(CC)c1NC(=S)/C(=C(\[O-])c1ccc(Cl)s1)[n+]1ccccc1,0.3%,?,-15.2%,-21.1%,0.2
COc1ccc2c(c1)O[C@@H](c1cccc(C(F)(F)F)c1)[C@H](OC(=O)NS(=O)(=O)c1ccc(F)cc1)C2=O,4.6%,0.5%,10.3%,-1.2%,0.1
N#Cc1ccccc1Cn1c(=O)n(Cc2ccc(C(=O)NC3CCN(Cc4ccccc4)CC3)cc2)c(=O)c2ccccc21,-8.7%,3.5%,.,-1.9%,.
COc1ccc(OC)c(CNS(=O)(=O)c2ccc3[nH]c4c(c3c2)CCCCC4)c1,10.5%,-13.1%,.,?,.
C/C(=N/Nc1nc(-c2ccc(Cl)cc2)cs1)c1cccs1,3.0%,?,39.8µM*,?,1.1
O=C(O)c1ccc(-n2c(O)c(C=C3N=c4ccccc4=N3)sc2=S)cc1,3.5%,17.8µM*,-0.5%,?,-1.6
CCN(CC)c1ccc(C=Nc2ccc(C)cc2C)c(O)c1,3.7%,?,-19.2%,-14.7%,-9.3
Nc1n[nH]c(N)c1N=Nc1ccc(F)cc1,0.6%,?,-4.5%,?,-1.6
Cc1noc(C)c1-c1cc(N(C)Cc2ccco2)ncn1,.,.,56.2µM*,.,-0.4
O=S(=O)(/N=C(\Sc1ccccc1)c1ccccc1)c1ccc(Cl)cc1,?,?,35.5µM*,-5.3%,8.0
CC(=O)c1ccc(N=Nc2ccc(N)cc2)cc1,-5.2%,0.562µM*,2.6%,?,0.8
O=C(CSc1nnc(-c2ccncc2)n1Cc1ccco1)c1ccc(Cl)cc1,?,?,22.4µM*,-22.6%,2.0
CCOC(=O)/C=C(\C)Sc1cc(O)c2ccccc2c1O,4.47µM*,1.78µM*,7.94µM*,?,-86.0*
COc1ccc(C(=O)Oc2ccc3ccc(=O)oc3c2)cc1,.,.,0.8%,.,-0.1
Cc1ccc(S(=O)(=O)Nc2ccc(NC(=O)/C=C/C(=O)O)cc2)cc1,-0.7%,-6.4%,5.0%,-0.8%,5.8
O=C1CCCC2=C1C1O[C@](CCCCN3C(=O)c4ccccc4C3=O)(Cc3ccccc31)O2,.,.,-1.8%,.,1.3
Fc1ccc(-c2nnc(CSc3nnc4ccccn34)o2)cc1,-4.3%,-3.7%,3.9%,-3.9%,2.8
CCCC[n+]1ccc(-c2nc3ccc([N+](=O)[O-])cc3[nH]2)cc1,-2.2%,9.8%,4.0%,7.1%,-1.9
COc1cc2c(cc1OC)CN(Cc1nc3ccsc3c(=O)[nH]1)CC2,-2.7%,?,-36.4%,-10.6%,-42.6*
COc1ccccc1CN1CCCC2(CCN(S(C)(=O)=O)CC2)C1,.,.,20.1%,.,2.7
CCN1C(C)=C(C(=O)OC(C)C)C(c2ccccc2Cl)C(C(=O)O)=C1C(=O)O (stereo unspecified),.,.,25.6%,.,0.1
Oc1ccc(/C=N/Nc2nn3cnnc3c3ccccc23)cc1,8.1%,.,56.2µM*,?,-0.7
COc1ccc(/C=C2\CCc3ccccc3C2=O)cc1Cn1nc(C)cc1C,6.4%,?,20µM*,-10.2%,-4.1
